Test systems include HCT-15 colon; HT29 colon; SNB-75 CNS; SNB-19 CNS; U251 CNS; PC-3 prostate; SK-MEL-5 melanoma; UACC-62 melanoma; LOX IMVI melanoma; SK-MEL-28 melanoma; SK-MEL-2 melanoma; EKVX NSCLC; SN12C renal; UO-31 renal; TK-10 renal; ACHN renal; CAKI-1 renal; A498 renal; CCRF-CEM leukemia; MOLT-4 leukemia.
Holding throughout (assay): NCI-60 one-dose screen, 48 h (100 = growth as untreated, 0 = no growth, -100 = all killed)
Common to all, as to details: 10 µM unless noted

Where “and” joins values, the source holds several entries; their conditions need not be identical. Equal values may be shown once. This is part of a sample that, as a whole, favours compounds with a hit. Of some 83,000 tested, about 20% had one in any assay.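 Results are percent growth after 48 hours of single-concentration exposure. 100 means growth as in untreated cells, lower positive values show inhibition; negative values down to -100 show cell death.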 A number with no mark means an inactive call. Calls of active or inactive are those of the source. The calls were made as follows: active = growth percent below 10; inactive = the rest.

Turning to `COc1ccc(Nc2nn3c(SCC(=O)c4ccc(C)cc4)nnc3s2)cc1`, the growth with HCT-15 colon is 105%; in the test on HT29 colon, 105%; in the test with SNB-75 CNS, 95.7%; in the test with SNB-19 CNS, 98.8%; with U251 CNS it was 106%; in the test with PC-3 prostate, 85.5%. The growth with SK-MEL-5 melanoma was 95.4%; in the test on UACC-62 melanoma, 83.7%; in the test with LOX IMVI melanoma, 95.9%; in the test with SK-MEL-28 melanoma, 109%; with SK-MEL-2 melanoma, 98.2%; in the test with EKVX NSCLC, 99.9%. Moreover, the growth is 101% with SN12C renal; 58.7% in the test with UO-31 renal; 107% with TK-10 renal; 86.5% in the test on ACHN renal; 75.2% with CAKI-1 renal; 93.7% in the test on A498 renal. In addition, the growth was 98.1% with CCRF-CEM leukemia and 85.4% in the test with MOLT-4 leukemia.
As to `Cc1nc(-n2[nH]c(=O)ccc2=O)sc1N=Nc1ccccc1`, the growth with HCT-15 colon was 101%; in the test on HT29 colon, 110%; in the test with SNB-75 CNS, 95.7%; with SNB-19 CNS, 99.3%; with U251 CNS it was 100%; in the test with PC-3 prostate, 95.8%. The growth was 97.4% in the test on SK-MEL-5 melanoma; 93.3% in the test with UACC-62 melanoma; 102% with LOX IMVI melanoma; 103% in the test on SK-MEL-28 melanoma; 108% in the test with SK-MEL-2 melanoma; 96.5% with EKVX NSCLC. The growth with SN12C renal was 97.7%; in the test on UO-31 renal it was 84.1%; in the test on TK-10 renal, 121%; in the test on ACHN renal, 99.5%; with CAKI-1 renal it was 91.5%; with A498 renal, 105%. The growth with CCRF-CEM leukemia is 100%; in the test with MOLT-4 leukemia, 99.4%.
As to `CSc1nnc(-c2cc3c([nH]c4ccccc43)c(-c3cccc(O)c3)n2)n1-c1ccc(C)cc1`, the growth with HCT-15 colon is 23.2%; with HT29 colon it was 8.92% (active); in the test with SNB-75 CNS, 30.1%; with SNB-19 CNS it was 54.3%; in the test on U251 CNS it was 29.4%; in the test on PC-3 prostate, 25.8%. The growth in the test with SK-MEL-5 melanoma is 13.5%; in the test with UACC-62 melanoma, 40.1%; in the test with LOX IMVI melanoma it was 29.3%; with SK-MEL-28 melanoma, 9.42% (active); in the test with SK-MEL-2 melanoma, -13.6% (active); with EKVX NSCLC it was 70.4%. For the same compound, the growth in the test with SN12C renal was 62.7%; in the test on UO-31 renal, 41.5%; in the test with TK-10 renal it was 35.5%; in the test with ACHN renal, 32.3%; in the test with CAKI-1 renal, 48.3%; in the test on A498 renal, 30.6%. Moreover, the results for the growth in the test with CCRF-CEM leukemia and in the test with MOLT-4 leukemia were 12.2% and 17.4%, respectively.
Turning to `Clc1ccc(/C=N\N2CCCCCC2)cc1`, the growth was 95.7% and 92.9% in the test on HCT-15 colon; 101% and 84.9% in the test with HT29 colon; 100% and 110% in the test on SNB-75 CNS; 96.4% and 109% with SNB-19 CNS; 92.3% and 98.5% with U251 CNS; 105% in the test on PC-3 prostate. The growth was 98.2% and 106% with SK-MEL-5 melanoma; 92.1% and 104% in the test with UACC-62 melanoma; 102% with LOX IMVI melanoma; 104% and 107% with SK-MEL-28 melanoma; 122% and 106% in the test with SK-MEL-2 melanoma; 88.7% and 90.9% in the test with EKVX NSCLC. For the same compound, the growth was 90.9% and 106% in the test with SN12C renal; 88.4% in the test on UO-31 renal; 105% and 103% in the test on TK-10 renal; 99.5% and 102% in the test with ACHN renal; 124% and 94.9% with CAKI-1 renal; 79.6% in the test with A498 renal. Moreover, the growth in the test on CCRF-CEM leukemia is 101%; in the test with MOLT-4 leukemia, 109% and 99.4%.
For the compound `COCCn1cc(-c2csc(-c3cn(C)c4ccc(F)cc34)n2)c2cccnc21`, the growth in the test on HCT-15 colon is 27.9%; in the test on HT29 colon, 35.5%; with SNB-75 CNS it was 76.4%; in the test on SNB-19 CNS, 82.6%; with U251 CNS, 65.5%; with PC-3 prostate it was 46.5%. The growth with SK-MEL-5 melanoma is 72.7%; with UACC-62 melanoma, 79.9%; in the test with LOX IMVI melanoma it was 25.8%; in the test on SK-MEL-28 melanoma, 79.8%; with SK-MEL-2 melanoma it was 72%; in the test with EKVX NSCLC it was 59%. The growth was 74.5% in the test on SN12C renal; 64.2% in the test with UO-31 renal; 81.5% in the test with TK-10 renal; 78% in the test with ACHN renal; 84% with CAKI-1 renal; 36.3% with A498 renal. Moreover, the growth in the test on CCRF-CEM leukemia was 56%; in the test on MOLT-4 leukemia, 56.7%.
Take `O=C(/C=C\c1ccc(Cl)c(Cl)c1)c1ccccc1`: the growth is 65.6% and 100% in the test on HCT-15 colon; 37.5% and 88.8% in the test with HT29 colon; 98.5% and 99.9% in the test with SNB-75 CNS; 86.9% and 98.4% in the test on SNB-19 CNS; 85.3% with U251 CNS; 98.8% and 87.6% with PC-3 prostate. The growth in the test on SK-MEL-5 melanoma is 97.2% and 101%; with UACC-62 melanoma, 91.7% and 95.9%; with LOX IMVI melanoma, 10.8% and 91.5%; in the test with SK-MEL-28 melanoma, 102% and 108%; in the test with SK-MEL-2 melanoma, 119% and 109%; in the test with EKVX NSCLC, 89.3%. In addition, the growth in the test with SN12C renal is 96.1% and 104%; in the test with UO-31 renal it was 72.2% and 84.2%; in the test on TK-10 renal it was 80.6% and 103%; in the test with ACHN renal, 95.2% and 105%; in the test on CAKI-1 renal, 96.7% and 89.5%; in the test with A498 renal, 74.1% and 77.3%. The growth in the test with CCRF-CEM leukemia was 45.5% and 91.1%; in the test on MOLT-4 leukemia, 77.4% and 103%.
